Laboratory results reported in PubChem BioAssay (Tox21).
Several values for one entry are separate records, joined by “and”; a condition that tells them apart may be missing. Identical values can stand only once. Records with an inconclusive call do not appear. Entries that show only a call come without a potency. Activity calls are given as the source filed them. Unless noted, the call rests on the fitted dose curve.

Tests used:
[1] = qHTS assay to identify small molecule agonists of the peroxisome proliferator-activated receptor delta (PPARd) signaling pathway - cell viability counter screen (AID 743211; active means well fitted curve in the direction sought with a large enough effect in the repeat runs; an effect the other way counts as inactive or inconclusive; further: nearly all actives have a fitted effect of over 55% in size)
Outline: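 Counter screen for cytotoxicity run in parallel with the PPARd reporter screen. Beta-lactamase reporter HEK293H cells exposed to compounds 17 h; ATP-based CellTiter-Glo luminescence quantified viability.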

[2] = qHTS assay to identify small molecule antagonists of the peroxisome proliferator-activated receptor delta (PPARd) signaling pathway - cell viability counter screen (AID 743213; active means well fitted curve in the direction sought with a large enough effect in the repeat runs; an effect the other way counts as inactive or inconclusive; further: nearly all actives have a fitted effect of over 50% in size)
Outline: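 Luminescence from CellTiter-Glo, added after the bla read and incubated 30 min at room temperature, gives viability of HEK293H PPARd-bla cells exposed to compounds for 17 h at 37 C with 300 nM L165041.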

[3] = qHTS assay to identify small molecule antagonists of the farnesoid-X-receptor (FXR) signaling pathway - cell viability counter screen (AID 743221; active means well fitted cell-killing curve with a large enough effect in the repeat runs, not every such curve was filed as active; further: nearly all actives have a fitted effect of over 50% in size)
Outline: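 Multiplexed counter screen: viability of FXR-bla HEK 293T cells under agonist stimulation by chenodeoxycholic acid (50 uM, final) and test compound for 16 h at 37 C, measured by CellTiter-Glo luminescence in the reporter wells.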

[4] = molecular target: Vitamin D3 receptor (Homo sapiens) (UniProt P11473); assay: qHTS assay to identify small molecule agonists of the vitamin D receptor (VDR) signaling pathway (AID 743222)
Vitamin D3 receptor (Homo sapiens), sequence (P11473 whole entry, looked up): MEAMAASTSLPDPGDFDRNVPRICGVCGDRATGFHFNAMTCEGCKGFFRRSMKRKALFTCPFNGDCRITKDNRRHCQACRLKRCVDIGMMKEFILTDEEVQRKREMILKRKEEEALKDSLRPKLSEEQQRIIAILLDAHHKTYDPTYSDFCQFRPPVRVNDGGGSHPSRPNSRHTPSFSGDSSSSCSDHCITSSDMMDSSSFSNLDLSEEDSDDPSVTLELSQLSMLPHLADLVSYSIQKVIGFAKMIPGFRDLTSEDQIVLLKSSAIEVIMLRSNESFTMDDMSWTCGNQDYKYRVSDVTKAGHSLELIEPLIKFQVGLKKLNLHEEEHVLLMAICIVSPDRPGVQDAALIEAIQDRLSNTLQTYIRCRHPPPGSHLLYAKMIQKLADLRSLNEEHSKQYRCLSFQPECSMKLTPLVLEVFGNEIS
Outline: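 Quantitative HTS agonist-mode screen: compounds in DMSO were pin-transferred onto VDR-bla cells and incubated 16 h at 37C, 5% CO2. Reporter activity was detected with LiveBLAzer B/G FRET substrate after 2 h at room temperature.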

[5] = molecular target: Vitamin D3 receptor (Homo sapiens) (UniProt P11473); assay: qHTS assay to identify small molecule antagonists of the vitamin D receptor (VDR) signaling pathway (AID 743223; active means well fitted inhibition curve with a large enough effect in the signal ratio in the repeat runs, not every such curve was filed as active; the % refers to the signal ratio)
Outline: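 Cells carrying a VDR-driven beta-lactamase reporter (VDR-bla) were co-treated with compound and 3 nM final 1alpha,25-dihydroxyvitamin D3 for 16 h at 37C; reporter activity was measured as FRET substrate fluorescence after 2 h at room temperature.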

[6] = qHTS assay to identify small molecule agonists of the vitamin D receptor (VDR) signaling pathway - cell viability counter screen (AID 743224; active means well fitted curve in the direction sought with a large enough effect in the repeat runs; an effect the other way counts as inactive or inconclusive; further: series mostly up to about 63 µM; nearly all actives have a fitted effect of over 50% in size)
Outline: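 Viability is measured in the same wells as the VDR-bla reporter assay: after 16 h compound treatment and 2 h substrate loading, CellTiter-Glo is added and luminescence read 30 min later.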

[7] = qHTS assay to identify small molecule antagonists of the vitamin D receptor (VDR) signaling pathway - cell viability counter screen (AID 743225; active means well fitted curve in the direction sought with a large enough effect in the repeat runs; an effect the other way counts as inactive or inconclusive; further: nearly all actives have a fitted effect of over 50% in size)
Outline: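 HEK293T VDR-bla; cpd + 1a,25-(OH)2D3 3 nM final, 16 h 37C/5% CO2; B/G FRET substrate 2 h RT; then CellTiter-Glo 30 min RT, luminescence.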

[8] = qHTS assay to identify small molecule agonists of the NFkB signaling pathway - cell viability counter screen (AID 1159515); further: series mostly up to about 61 µM; nearly all actives have a fitted effect of over 55% in size
Outline: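 Multiplexed viability readout: after the 5 hr compound exposure and 1.5 hr FRET substrate step, CellTiter-Glo reagent went into the same NFkB-bla ME-180 wells; ATP luminescence was measured after 30 min at room temperature.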

[9] = qHTS assay to identify small molecule agonists of the endoplasmic reticulum stress response signaling pathway (AID 1159516; active means well fitted activation curve with a large enough effect in the signal ratio in the repeat runs, not every such curve was filed as active; the % refers to the signal ratio)
Outline: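 Tox21 10K library screened in quantitative HTS format on ESRE-bla HeLa cells, a beta-lactamase reporter under ER stress response element control; 5 hr treatment, FRET read.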

[10] = qHTS assay to identify small molecule agonists of the endoplasmic reticulum stress response signaling pathway - cell viability counter screen (AID 1159517)
Outline: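 Counter-screen wells were identical to the reporter wells. Cells were plated at 1,500 per well and dosed for 5 hr, then read for luminescence 30 min after CellTiter-Glo addition.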

[11] = qHTS assay to identify small molecule antagonists of the retinoid-related orphan receptor gamma (ROR-gamma) signaling pathway - cell viability counter screen (AID 1159520; active means well fitted curve in the direction sought with a large enough effect in the repeat runs; an effect the other way counts as inactive or inconclusive; further: nearly all actives have a fitted effect of over 50% in size)
Outline: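 Tet-on ROR gamma CHO cells were given compounds for 2 hr, then doxycycline hyclate at 1 uM final, and incubated 16 hr at 37 C. Viability was measured as ATP content by CellTiter-Glo luminescence.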

[12] = molecular target: Nuclear receptor ROR-gamma (Homo sapiens) (UniProt P51449); assay: qHTS assay to identify small molecule antagonists of the retinoid-related orphan receptor gamma (ROR-gamma) signaling pathway (AID 1159521; active means well fitted curve in the direction sought with a large enough effect in the repeat runs; an effect the other way counts as inactive or inconclusive; further: nearly all actives have a fitted effect of over 50% in size; further: potency means the concentration at half of the fitted maximal effect)
Outline: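 Cells were plated, rested 4 h at 37 C, exposed to compounds for 2 h, then given 1 uM final doxycycline hyclate to induce RORγ expression. After 16 h, ONE-Glo luminescence from the ROR response element reporter was measured.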

[13] = qHTS assay to identify small molecule agonists of the AP-1 signaling pathway - cell viability counter screen (AID 1159525); further: nearly all actives have a fitted effect of over 55% in size
Outline: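 AP-1-bla ME-180 cells in Opti-MEM with 0.5% dialyzed FBS, compound exposure 5 h at 37 C in 15-point titration. Viability read in the same wells as ATP content by CellTiter-Glo luminescence, normalised to tetra-n-octylammonium bromide and DMSO controls.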

[14] = qHTS assay to identify small molecule agonists of the AP-1 signaling pathway (AID 1159526)
[15] = molecular target: Retinoic acid receptor RXR-alpha (Homo sapiens) (UniProt P19793); assay: qHTS assay to identify small molecule agonists of the RXR signaling pathway (AID 1159527); further: nearly all actives have a fitted effect of over 35% in size
Retinoic acid receptor RXR-alpha (Homo sapiens), sequence (P19793 whole entry, looked up): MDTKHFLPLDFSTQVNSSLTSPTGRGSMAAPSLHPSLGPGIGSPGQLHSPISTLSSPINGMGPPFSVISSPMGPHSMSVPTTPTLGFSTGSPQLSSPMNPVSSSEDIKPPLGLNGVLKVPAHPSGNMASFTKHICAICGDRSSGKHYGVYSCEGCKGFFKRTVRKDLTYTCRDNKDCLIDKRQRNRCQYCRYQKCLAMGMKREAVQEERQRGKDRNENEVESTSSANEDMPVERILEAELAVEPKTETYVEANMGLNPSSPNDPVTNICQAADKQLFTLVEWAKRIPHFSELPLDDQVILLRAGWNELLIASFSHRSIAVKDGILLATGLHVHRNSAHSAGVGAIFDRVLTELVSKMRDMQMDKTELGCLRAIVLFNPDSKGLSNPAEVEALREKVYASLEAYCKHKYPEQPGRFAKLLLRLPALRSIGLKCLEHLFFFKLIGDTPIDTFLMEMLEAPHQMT
Outline: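 Cells plated at 2,000/well, rested 5 hr at 37 C, pin-dosed with DMSO compound solutions, incubated 16 hr, then loaded with B/G FRET substrate for 2 hr at RT before dual-emission fluorescence reading.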

[16] = qHTS assay to identify small molecule agonists of the farnesoid-X-receptor (FXR) signaling pathway - cell viability counter screen (AID 743218; active means well fitted curve in the direction sought with a large enough effect in the repeat runs; an effect the other way counts as inactive or inconclusive; further: nearly all actives have a fitted effect of over 45% in size)
Outline: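 Cytotoxicity counter-screen run in parallel, same wells: FXR-UAS-bla HEK 293T cells dosed 16 h at 37 C, viability read by CellTiter-Glo luminescence after 30 min at room temperature.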

[17] = molecular target: Peroxisome proliferator-activated receptor delta (Homo sapiens) (UniProt Q03181); assay: qHTS assay to identify small molecule agonists of the peroxisome proliferator-activated receptor delta (PPARd) signaling pathway (AID 743212)
Peroxisome proliferator-activated receptor delta (Homo sapiens), sequence (Q03181 whole entry, looked up): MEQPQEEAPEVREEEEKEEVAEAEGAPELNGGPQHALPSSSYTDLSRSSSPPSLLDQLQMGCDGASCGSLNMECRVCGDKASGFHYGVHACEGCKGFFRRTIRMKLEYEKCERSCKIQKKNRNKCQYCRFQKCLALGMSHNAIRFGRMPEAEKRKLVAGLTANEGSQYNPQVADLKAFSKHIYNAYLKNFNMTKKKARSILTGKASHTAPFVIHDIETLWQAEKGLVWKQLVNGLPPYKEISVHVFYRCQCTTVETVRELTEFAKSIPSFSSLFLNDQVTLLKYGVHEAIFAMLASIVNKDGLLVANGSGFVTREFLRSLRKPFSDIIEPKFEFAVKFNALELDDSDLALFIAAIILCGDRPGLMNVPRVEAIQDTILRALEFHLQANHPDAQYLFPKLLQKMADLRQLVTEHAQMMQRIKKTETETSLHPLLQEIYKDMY
Outline: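 Quantitative high-throughput agonist screen in a HEK293H beta-lactamase reporter line under UAS control. Compounds in DMSO, at 37 C. Fluorescence read after 2 h with FRET substrate at room temperature.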

[18] = molecular target: Peroxisome proliferator-activated receptor delta (Homo sapiens) (UniProt Q03181); assay: qHTS assay to identify small molecule antagonists of the peroxisome proliferator-activated receptor delta (PPARd) signaling pathway (AID 743215; active means well fitted inhibition curve with a large enough effect in the signal ratio in the repeat runs, not every such curve was filed as active; the % refers to the signal ratio;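 further: cells stimulated with agonist L165041 at 300 nM final during compound exposure; series mostly up to about 62 µM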)
Outline: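 Inhibition of L165041-driven (300 nM final) PPARd signaling is scored in HEK293H UAS-bla cells. Exposure lasts 17 h at 37 C; beta-lactamase activity is then read by FRET substrate fluorescence after 2 h at room temperature.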

[19] = molecular target: Bile acid receptor (Homo sapiens) (UniProt Q96RI1); assay: qHTS assay to identify small molecule agonists of the farnesoid-X-receptor (FXR) signaling pathway (AID 743220; active means well fitted activation curve with a large enough effect in the signal ratio in the repeat runs, not every such curve was filed as active; the % refers to the signal ratio)
Bile acid receptor (Homo sapiens), sequence (Q96RI1 whole entry, looked up): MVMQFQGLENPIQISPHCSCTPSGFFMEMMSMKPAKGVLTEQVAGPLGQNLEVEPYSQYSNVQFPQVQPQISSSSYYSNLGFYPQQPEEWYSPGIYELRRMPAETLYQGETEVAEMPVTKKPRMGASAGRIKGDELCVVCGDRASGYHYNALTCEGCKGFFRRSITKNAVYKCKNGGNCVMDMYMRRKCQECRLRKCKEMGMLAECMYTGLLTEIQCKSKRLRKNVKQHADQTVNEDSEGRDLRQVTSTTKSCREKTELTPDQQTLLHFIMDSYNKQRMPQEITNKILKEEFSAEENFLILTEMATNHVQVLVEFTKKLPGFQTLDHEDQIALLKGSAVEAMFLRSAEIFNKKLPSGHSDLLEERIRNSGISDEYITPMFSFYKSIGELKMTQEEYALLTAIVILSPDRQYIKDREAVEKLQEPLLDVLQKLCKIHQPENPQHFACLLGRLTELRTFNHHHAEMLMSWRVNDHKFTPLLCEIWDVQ
Outline: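 Beta-lactamase reporter under UAS control in GeneBLAzer FXR HEK 293T cells (5000/well) measured with LiveBLAzer FRET substrate after 2 h at room temperature. Compound exposure lasted 16 h at 37C.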

[20] = molecular target: Bile acid receptor (Homo sapiens) (UniProt Q96RI1); assay: qHTS assay to identify small molecule antagonists of the farnesoid-X-receptor (FXR) signaling pathway (AID 743217; active means well fitted inhibition curve with a large enough effect in the signal ratio in the repeat runs, not every such curve was filed as active; the % refers to the signal ratio)
Outline: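 Antagonist mode against 50 uM (final) chenodeoxycholic acid stimulation in FXR-bla HEK 293T cells, 16 h at 37 °C. Inhibition detected as reduced beta-lactamase activity via LiveBLAzer B/G FRET fluorescence after 2 h at room temperature.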

Structure (SMILES) | Potency [1] | Potency [2] | Potency [3] | outcome [4] | Potency [5] | Potency [6] | Potency [7] | Potency [8] | Potency [9] | Potency [10] | Potency [11] | Potency [12] | Potency [13] | outcome [14] | Potency [15] | Potency [16] | Potency [17] | Potency [18] | Potency [19] | Potency [20]
CSc1nc(NC(C)C)nc(NC(C)C)n1 | inactive | inactive | inactive | inactive | inactive | inactive | inactive | inactive | inactive | inactive | inactive | inactive | inactive | inactive | inactive | – | – | – | – | –
C[N+](C)(C)C | inactive | – | inactive | inactive | inactive | inactive | inactive | inactive | inactive | inactive | inactive | inactive | inactive | inactive | inactive | inactive | – | – | – | –
CC1(C)C(C(=O)OC(C#N)c2cccc(Oc3ccccc3)c2)C1(C)C (stereo not given) | inactive | inactive | inactive | inactive | inactive | inactive | inactive | inactive | inactive | inactive | inactive | 48.9 µM (active) | inactive | inactive | – | – | inactive | inactive | inactive | –
Cc1ccc([N+](=O)[O-])cc1 | inactive | – | inactive | inactive | inactive | inactive | inactive | inactive | inactive | inactive | inactive | inactive | inactive | inactive | inactive | – | inactive | inactive | – | –
CCC/C=N/O | inactive | inactive | inactive | inactive | inactive | inactive | inactive | inactive | inactive | inactive | inactive | inactive | inactive | inactive | inactive | inactive | – | – | inactive | inactive
NC(=O)CN1CCCC1=O | inactive | – | – | inactive | inactive | inactive | inactive | inactive | inactive | inactive | inactive | inactive | inactive | inactive | inactive | inactive | – | – | – | –
CCOC(=O)c1ccccc1N | inactive | – | inactive | inactive | inactive | inactive | inactive | inactive | inactive | inactive | inactive | inactive | inactive | inactive | – | inactive | inactive | inactive | inactive | inactive
C[N+](C)(C)CC(=O)O | inactive | – | inactive | – | – | inactive | inactive | inactive | inactive | inactive | inactive | inactive | inactive | inactive | inactive | – | inactive | inactive | – | –
Cn1c(-c2ccccc2)cc(-c2ccccc2)[n+]1C | inactive | – | inactive | inactive | inactive | inactive | inactive | inactive | inactive | inactive | inactive | inactive | inactive | inactive | inactive | inactive | inactive | inactive | – | –
COP(=S)(OC)Oc1ccc(S(=O)(=O)N(C)C)cc1 | inactive | inactive | – | inactive | inactive | inactive | inactive | inactive | inactive | inactive | inactive | inactive | inactive | inactive | inactive | inactive | – | – | – | –
CNC(=S)S | inactive | – | inactive | inactive | inactive | inactive | inactive | inactive | inactive | inactive | inactive | inactive | inactive | inactive | inactive | inactive | inactive | inactive | – | –
OCCOCCO | inactive | inactive | – | inactive | inactive | inactive | inactive | inactive | inactive | inactive | inactive | inactive | inactive | inactive | – | – | inactive | inactive | inactive | inactive
S=c1[nH]c2ccccc2[nH]1 | inactive | inactive | – | – | – | inactive | inactive | inactive | inactive | inactive | inactive | inactive | inactive | inactive | inactive | inactive | – | – | – | –
CCOP(=S)(OCC)OP(=S)(OCC)OCC | inactive | inactive | – | – | – | inactive | inactive | inactive | inactive | inactive | inactive | inactive | inactive | inactive | – | – | inactive | inactive | inactive | –
O=[N+]([O-])/N=C1\NCCN1Cc1ccc(Cl)nc1 | inactive | – | inactive | inactive | inactive | inactive | inactive | inactive | inactive | inactive | inactive | inactive | inactive | inactive | inactive | inactive | – | – | inactive | inactive
CCC1(c2ccc(N)cc2)CCC(=O)NC1=O (stereo not given) | inactive | inactive | inactive | inactive | inactive | inactive | inactive | inactive | inactive | inactive | inactive | inactive | inactive | inactive | inactive | inactive | – | – | inactive | inactive
Nc1ccc2ccccc2c1 | inactive | inactive | inactive | inactive | inactive | inactive | inactive | inactive | inactive | inactive | inactive | inactive | inactive | inactive | inactive | inactive | – | – | – | –
C[C@]12CCC(=O)C=C1CC[C@@H]1[C@@H]2CC[C@@]2(C)[C@H]1CC[C@]2(C)O | inactive | inactive | inactive | – | – | inactive | inactive | inactive | inactive | inactive | inactive | 15.5 µM (active) and 26.6 µM (active) | inactive | inactive | – | inactive | inactive | – | – | –
